Measured values reported in PubChem BioAssay (NCATS).
Inconclusive results are not listed. Where a call stands in place of a potency, no number is given. Calls of active or inactive are those of the source. Calls follow the shape of the dose curve; as a rule, active = well fitted curve in the direction sought with a large enough effect; inconclusive = small, poorly fitted or top-dose-only effect, or another doubt; inactive = no such curve, though single readings can be large; an effect the other way counts as inactive or inconclusive.

How the values were obtained:
[1] = Quantitative High-Throughput drug screen in 47 multiple myeloma cell lines against the NCATS MIPE library collection: EJM_DSMZ cell viability assay (AID 1918926; also: nearly all actives have a fitted effect of over 30% in size)
In short: (§1)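 We plated 500 myeloma cells per well, pinned in MIPE 4.0 compounds, and incubated for 48 hours at 37C. ATP was then quantified with CellTiter-Glo, with DMSO and media-only wells defining 100% and 0%.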

[2] = Quantitative High-Throughput drug screen in 47 multiple myeloma cell lines against the NCATS MIPE library collection: AMO1_DSMZ cell viability assay (AID 1918927; also: nearly all actives have a fitted effect of over 30% in size)
In short: as §1

[3] = Quantitative High-Throughput drug screen in 47 multiple myeloma cell lines against the NCATS MIPE library collection: ARP1_JJKsccF8 cell viability assay (AID 1918928; also: nearly all actives have a fitted effect of over 40% in size)
In short: (§2)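 Myeloma cells, 500 per well, were exposed to MIPE 4.0 drugs by pin transfer for 48 h at 37 °C, 5% CO2. Viability was read as ATP luminescence with CellTiter-Glo, normalised to DMSO-only (100%) and medium-only (0%) wells.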

[4] = Quantitative High-Throughput drug screen in 47 multiple myeloma cell lines against the NCATS MIPE library collection: ARD_JJKsccE7 cell viability assay (AID 1918929)
In short: as §1

[5] = Quantitative High-Throughput drug screen in 47 multiple myeloma cell lines against the NCATS MIPE library collection: Karpas620_DSMZ cell viability assay (AID 1918959); also: nearly all actives have a fitted effect of over 30% in size
In short: (§3)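 Viability readout: CellTiter-Glo luminescence following 5 min room-temperature incubation with reagent. Prior exposure: 48 h, 37C, humidified 5% CO2, 500 cells per well.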

[6] = Quantitative High-Throughput drug screen in 47 multiple myeloma cell lines against the NCATS MIPE library collection: KMM1_JCRB cell viability assay (AID 1918960); also: nearly all actives have a fitted effect of over 30% in size
In short: as §2

[7] = Quantitative High-Throughput drug screen in 47 multiple myeloma cell lines against the NCATS MIPE library collection: KHM11_PLB cell viability assay (AID 1918962); also: nearly all actives have a fitted effect of over 35% in size
In short: as §3

[8] = Quantitative High-Throughput drug screen in 47 multiple myeloma cell lines against the NCATS MIPE library collection: JIM3_ECACC cell viability assay (AID 1918963; also: nearly all actives have a fitted effect of over 35% in size)
In short: as §3

[9] = Quantitative High-Throughput drug screen in 47 multiple myeloma cell lines against the NCATS MIPE library collection: JIM1_ECACC cell viability assay (AID 1918964)
In short: as §1

[10] = Quantitative High-Throughput drug screen in 47 multiple myeloma cell lines against the NCATS MIPE library collection: Karpas417_ECACC cell viability assay (AID 1918961); conditions: Karpas417 myeloma viability, CellTiter-Glo ATP luminescence, 48 h; viability (% of DMSO): at 45.8 µM (top of the series)
In short: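 Approved and investigational drugs from MIPE 4.0 were added by pin tool to 500 cells per well. After 48 hours at 37C, ATP-based CellTiter-Glo luminescence indicated remaining viability.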
Potency is read from the fitted curve at half-maximal effect.

SMILES	Potency [1]	Potency [2]	Potency [3]	Potency [4]	Potency [5]	Potency [6]	Potency [7]	Potency [8]	Potency [9]	Potency [10]
CN(C)c1nc(Cc2ccc(NC(=O)c3ccc(C(F)(F)F)cc3)cc2)nc(N(C)C)c1CC(=O)O	inactive	inactive	inactive	inactive	inactive	inactive	inactive	inactive	inactive	
CNC1[C@H](O)C(O[C@@H]2C(O)C(O[C@H]3O[C@H]([C@@H](C)NC)CC[C@H]3N)[C@@H](N)C[C@H]2N)OC[C@]1(C)O (some centres not stated)	inactive	inactive	inactive	inactive	inactive		inactive	inactive		
COc1ccc2c(c1)CC[C@H]1[C@@H]2CC[C@]2(C)[C@@H](NCCCCCCN3C(=O)C=CC3=O)CC[C@H]12	inactive	inactive	inactive	inactive	inactive	inactive		inactive		
CCCC1OC2C[C@@H]3[C@H]4CCC5=CC(=O)C=C[C@]5(C)[C@H]4C(O)C[C@]3(C)[C@]2(C(=O)CO)O1 (some centres not stated)	11.8 µM (active)	inactive	0.469 µM (active)	0.0118 µM (active)	inactive					
C=CC(=O)Nc1cccc(Sc2nc(Nc3ccc(N4CCN(C)CC4)cc3)ncc2Cl)c1	18.7 µM (active)									
Oc1ccc(C=Cc2cc(O)cc(O)c2)cc1	inactive	inactive	13.2 µM (active)	inactive	inactive	inactive			inactive	
CC(=O)Nc1cccc(-n2c(=O)n(C3CC3)c(=O)c3c(Nc4ccc(I)cc4F)n(C)c(=O)c(C)c32)c1	0.0372 µM (active)	1.18 µM (active)	inactive		0.0296 µM (active)	0.0935 µM (active)	0.0059 µM (active)	0.187 µM (active)		
CN1CCN2c3ncccc3Cc3ccccc3C2C1 (configuration not stated)	inactive	inactive	inactive	inactive	inactive	inactive	inactive	inactive		
CCC=CC[C@H]1C(=O)CC[C@@H]1CC(=O)OC	inactive	inactive	inactive	inactive	inactive	inactive		inactive	inactive	
C[C@@H](O)[C@H]1C(=O)N2C(C(=O)OCOC(=O)C(C)(C)C)=C(SC3CN(C4=NCCS4)C3)[C@H](C)[C@H]12	inactive	inactive	inactive	inactive	inactive		inactive	inactive	inactive	
CN(C)CCOc1ccc(-c2nc(-c3ccc4c(c3)CCC4=NO)c(-c3ccncc3)[nH]2)cc1	23.5 µM (active)	18.7 µM (active)	16.6 µM (active)	23.5 µM (active)	11.8 µM (active)	14.8 µM (active)	1.32 µM (active)	23.5 µM (active)	18.7 µM (active)	9.35 µM (active)
O=C1CCCC(=O)C1C(=O)c1ccc(C(F)(F)F)cc1[N+](=O)[O-]	inactive	inactive	inactive	6.62 µM (active)	inactive		inactive	inactive		inactive
CCCCCOC(=O)Nc1nc(=O)n([C@@H]2O[C@H](C)[C@@H](O)C2O)cc1F (some centres not stated)	inactive	inactive	inactive	inactive	inactive	inactive		inactive	inactive	
N[C@@H](CC(=O)N1CCn2c(nnc2C(F)(F)F)C1)Cc1cc(F)c(F)cc1F	inactive	inactive	inactive	inactive	inactive	inactive	inactive	inactive	inactive	
Nc1ncnc2c1ncn2[C@@H]1O[C@H](CO)[C@@H](O)[C@@H]1O	inactive	1.87 µM (active)	23.5 µM (active)	2.64 µM (active)	5.26 µM (active)	1.32 µM (active)		inactive	7.43 µM (active)	
CCOC(=O)[C@H](CCc1ccccc1)N[C@@H](C)C(=O)N1CCCC1C(=O)O (some centres not stated)	inactive	inactive	inactive	inactive	inactive	inactive	inactive			
O=S(=O)(O)c1ccc2cc(N=Nc3cc(S(=O)(=O)O)c4cccnc4c3O)ccc2c1	16.6 µM (active)	inactive	2.35 µM (active)		inactive					
CCN1C[C@H](C)n2c(c(O)c3c(=O)n(Cc4ccc(F)c(Cl)c4)nc(C(=O)NC)c32)C1=O	inactive	inactive	inactive	inactive	0.0066 µM (active)	inactive	inactive	inactive	inactive	
Cc1cccc(Nc2nc(N[C@@H]3CCCC[C@H]3N)ncc2C(N)=O)c1	20.9 µM (active)	20.9 µM (active)	16.6 µM (active)		26.4 µM (active)	16.6 µM (active)	4.18 µM (active)	16.6 µM (active)	5.9 µM (active)	3.72 µM (active)
C#C[C@]1(O)CC[C@H]2[C@H]3CCc4cc(OC)ccc4[C@H]3CC[C@@]21C	13.2 µM (active)	26.4 µM (active)	inactive	23.5 µM (active)			18.7 µM (active)	inactive		

SMILES	Potency [1]	Potency [2]	Potency [3]	Potency [4]	Potency [5]	Potency [6]	Potency [7]	Potency [8]	Potency [9]	Potency [10]
N#CC(c1ccnc(NCCc2cccnc2)n1)c1nc2ccccc2s1 (configuration not stated)	18.7 µM (active)	6.62 µM (active)	18.7 µM (active)	6.62 µM (active)	9.35 µM (active)		11.8 µM (active)	16.6 µM (active)	5.9 µM (active)	
CC(C)=CCCC(C)=CCCC(C)=CCCC(C)=CCCC(C)=CCCC(C)=CCCC(C)=CCCC(C)=CCCC(C)=CCO	inactive	inactive	inactive	inactive	inactive	inactive		inactive	inactive	
N#CC1(c2cccc(C(=O)Nc3cc(Oc4ccc5nc(NC(=O)C6CC6)sc5n4)ccc3F)c2Cl)CC1	20.9 µM (active)									
Clc1ccc(COC(Cn2ccnc2)c2ccc(Cl)cc2Cl)c(Cl)c1 (configuration not stated)	20.9 µM (active)	23.5 µM (active)	18.7 µM (active)	23.5 µM (active)	20.9 µM (active)	18.7 µM (active)		20.9 µM (active)	26.4 µM (active)	
O=C(Nc1cccc2c(=O)cc(-c3nn[nH]n3)oc12)c1ccc(OCCCCc2ccccc2)cc1	inactive									
CN1C(=O)C(Cc2c[nH]c3ccccc23)NC1=S (configuration not stated)	inactive	inactive	inactive	inactive	inactive			inactive		
CC1(C)OC2CC3C4CC(F)C5=CC(=O)C=CC5(C)C4C(O)CC3(C)[C@]2(C(=O)CO)O1 (some centres not stated)	inactive	inactive	0.0209 µM (active)	0.0187 µM (active)	inactive	0.0235 µM (active)		inactive		
CCC(C)SSc1ncc[nH]1 (configuration not stated)	13.2 µM (active)	9.35 µM (active)	9.35 µM (active)	5.26 µM (active)	4.69 µM (active)	3.32 µM (active)	13.2 µM (active)	14.8 µM (active)	5.9 µM (active)	2.35 µM (active)
O=C(O)C1=CO[C@@H](O[C@@H]2O[C@H](CO)[C@H](O)[C@H](O)[C@H]2O)[C@@H]2C(CO)=CC[C@H]12	5.9 µM (active)	inactive	inactive	inactive				inactive		
CC(C)(F)C[C@H](N[C@@H](c1ccc(-c2ccc(S(C)(=O)=O)cc2)cc1)C(F)(F)F)C(=O)NC1(C#N)CC1	inactive	inactive	inactive	inactive	inactive			0.0833 µM (active)		
Cc1[nH]c(C=C2C(=O)Nc3ccc(S(=O)(=O)N(C)c4cccc(Cl)c4)cc32)c(C)c1C(=O)N1CCN(C)CC1	23.5 µM (active)	5.9 µM (active)	23.5 µM (active)	6.62 µM (active)	9.35 µM (active)		18.7 µM (active)	20.9 µM (active)	9.35 µM (active)	3.72 µM (active)
CN(C)CCN(C)C(=O)c1ccc(NC(=O)Nc2ccc(-c3nc(N4CCOCC4)c4ccn(CC(F)(F)F)c4n3)cc2)cc1	0.209 µM (active)	0.418 µM (active)	0.0264 µM (active)	0.0235 µM (active)				0.105 µM (active)	0.001 µM (active)	
COc1cc2nc(-c3cc(F)ccc3O)nc(N[C@@H]3CNC[C@@H]3C(C)(C)O)c2cc1OC	11.8 µM (active)	6.62 µM (active)	10.5 µM (active)	6.62 µM (active)	6.62 µM (active)	4.18 µM (active)	0.0743 µM (active)	7.43 µM (active)	1.87 µM (active)	
NCC1CCC(C(=O)O)CC1 (configuration not stated)	inactive	inactive	inactive	inactive	inactive	inactive	4.18 µM (active)	inactive		
CC1(C)C(N(O)C(=O)Nc2ccc(Cl)cc2)N(c2ccc(Cl)cc2)C(=O)N1CC(=O)NN=CC=Cc1ccc([N+](=O)[O-])o1 (configuration not stated)	16.6 µM (active)	inactive	7.43 µM (active)		inactive	inactive	11.8 µM (active)	14.8 µM (active)		
O=C(O)c1nc(=O)[nH]c(=O)[nH]1	inactive	inactive	inactive	inactive	inactive	inactive	inactive			
COc1ccnc(CS(=O)c2nc3ccc(OC(F)F)cc3[nH]2)c1OC (configuration not stated)	inactive	inactive	inactive		29.6 µM (active)	inactive		inactive		
Cc1ccc2c(c1)c1c(n2CCc2ccc(C)nc2)CCN(C)C1	inactive	inactive		inactive	inactive	inactive		inactive	inactive	
COc1cc2nccc(Oc3ccc(NC(=O)Nc4cc(C)on4)c(Cl)c3)c2cc1OC	13.2 µM (active)	4.18 µM (active)		6.62 µM (active)						
